Screening data: PubChem BioAssay, several laboratories
Sampled rows, rich in hits. Any-hit rate of the full collection: about 2%.
Kir21 inh: inhibitors of mouse Kir2.1 inward-rectifier potassium channel; P35561; HEK293-Kir2.1, FluxOR thallium flux fluorescence; stronger effect = lower value; B-score at 10 µM; 310,000 tested, 0.85% active;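 active means fluorescence ratio B-score at or below minus 3 SD of library scores, with starting-brightness B-score within 2 SD, cut at about -4.2 in these data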;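 further: channel flux triggered by added potassium and thallium sulfate stimulus; B-score of peak minus minimum fluorescence over baseline after thallium stimulus; more negative B-score means stronger Kir2.1 block with less thallium influx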
Target sequence (P35561 whole entry, looked up): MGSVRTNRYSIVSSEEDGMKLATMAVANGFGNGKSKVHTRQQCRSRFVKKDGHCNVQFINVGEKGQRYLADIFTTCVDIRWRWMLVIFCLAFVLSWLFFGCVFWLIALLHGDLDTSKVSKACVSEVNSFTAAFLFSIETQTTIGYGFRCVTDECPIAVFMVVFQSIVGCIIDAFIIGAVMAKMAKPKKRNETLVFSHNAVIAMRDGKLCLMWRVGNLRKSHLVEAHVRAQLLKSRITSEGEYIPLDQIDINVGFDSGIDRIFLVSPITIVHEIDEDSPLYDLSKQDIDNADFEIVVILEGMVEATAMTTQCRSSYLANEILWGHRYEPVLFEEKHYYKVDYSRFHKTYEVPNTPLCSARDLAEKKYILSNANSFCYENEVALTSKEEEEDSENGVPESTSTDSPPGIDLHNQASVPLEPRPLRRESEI
CHT PAM: allosterically activates the human high affinity choline transporter. B-score at 10 µM. Q9GZV3. 310,000 tested, 0.49% active. AID 488977. CHT-expressing cells, membrane potential dye, choline EC20; stronger effect = higher value; LV-AA mutant CHT in HEK293 cells;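 active means initial fluorescence not abnormally high and integrated response B-score, plate-corrected, over 3 SD above library mean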
CHT inh: inhibitors of human choline transporter CHT | 310,000 tested, 0.86% active | AID 488975 | CHT-expressing cells, membrane potential dye, choline response; stronger effect = lower value | B-score at 10 µM;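 active means B-score over 3 SD under the library average, and starting fluorescence ratio not unusually high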;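 further: choline stimulus applied at its EC90 after an EC20 pre-addition; B-score computed on integrated fluorescence ratio after choline addition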
H9c2 TAG inh: inhibitors of triacylglycerol accumulation | H9c2 cells, Nile Red lipid (TAG) fluorescence; cells loaded with 200 µM oleic acid | inhibition, % at 12.5 µM | 230,000 tested, 0.66% active;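 active means pattern-corrected inhibition of lipid staining of at least 50% with the nuclear-stain viability signal not falling by more than 50%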
CHT act confirm: human CHT activation, confirmatory screen; 2,500 tested, 91% active; CHT-expressing cells, membrane potential dye fluorescence (FDSS); % of choline EC20–EC90 response window; HEK293 expressing CHT LV-AA mutant; choline added at its EC20; activation, % at 10 µM; shares compounds with CHT PAM; AID 504833;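 active means primary screen active, with duplicate mean activation above negative control mean plus 3 SD, cut at about 11% in these data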
HEK293 MP dye: counter-screen for CHT activators: effect in parental HEK293 cells; ratio readout change at 10 µM, hits read low; 2,500 tested, 62% active; AID 623908; membrane potential dye fluorescence (FDSS); measured after EC20 choline addition; shares compounds with CHT PAM;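 active means duplicate-averaged ratio beyond 3 SD from buffer wells, up or down, though filed actives are nearly all decreases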
Hits are given with their value; . = inactive; / = not tested or not shown.

SMILES | Kir21 inh | CHT PAM | CHT inh | H9c2 TAG inh | CHT act confirm | HEK293 MP dye
COc1ccc(C(=O)c2cc([N+](=O)[O-])ccc2N2CCCC2)cc1 | . | . | . | / | / | /
C=CCn1cc(C(=O)OCC)c(=O)c2ccc(F)cc21 | . | . | . | . | 37.2 | -43.1
Cc1ccc2nc(SCC(=O)Nc3cccc(F)c3)nc(=O)n2c1 | . | . | . | . | / | /
Cc1cccc(NCc2nc(SCC(=O)Nc3ccccc3)n[nH]2)c1 | . | . | . | . | / | /
O=[N+]([O-])c1ccc(-c2csc3[n+]2CCS3)cc1 | . | 8.89 | . | . | 74.3 | -69.2
Cc1cc(NCCN2CCOCC2)c2ccc3ccccc3c2n1 | . | 6.8 | . | / | 39 | -41
Cc1ccc2c(c1)S/C(=C/c1ccc[n+](C)c1)N2CCO | . | 6.97 | . | . | 34.2 | -49.3
CC(Nc1nc(N2CCNCC2)nc2ccccc12)c1ccccc1 (configuration not stated) | . | 7.12 | . | . | 44.1 | -51.6
COc1ccc(-c2nnc3ccc(SCC(=O)N4CCOCC4)nn23)cc1 | . | . | . | . | / | /
CC(C)CC(c1nnnn1C(C)(C)C)N1CCN(C2CCCC2)CC1 (configuration not stated) | . | 6.64 | . | . | 14.6 | .
COc1cccc(OCc2ccc(Cn3nc(NC(=O)NCCc4ccc(OC)c(OC)c4)c4ccccc43)cc2)c1 | / | / | / | . | / | /
Cc1ccccc1Nc1c(-c2ccc(N3CCOCC3)cc2)nc2ncccn12 | . | . | . | . | 24.8 | -53.1
COc1cccc(N2C(=O)Nc3ccc(Br)cc3C2(O)C(=O)NCCCN(C)C)c1 (configuration not stated) | . | . | . | / | / | /
CC1C(=O)N2CCCc3cc(NC(=O)COc4ccccc4)cc1c32 (configuration not stated) | . | . | . | . | / | /
CCOC(=O)c1c(NC(C)=O)sc2c(OC)c(Br)ccc12 | . | . | . | / | / | /
O=C(c1ccccc1F)N(Cc1ccc2c(c1)OCO2)Cc1cc2cc3c(cc2n2nnnc12)OCO3 | . | . | . | . | 14.8 | .
CCOc1ccccc1N(CC(=O)Nc1ccccc1C(=O)N1CCOCC1)S(C)(=O)=O | . | . | . | . | / | /
Cc1nc2sc3c(c2c(=N)n1N)CC(C)(C)OC3 | . | 8.4 | . | / | 63 | -47
Cc1nn(-c2ccccn2)c2nc(-c3cccs3)cc(C(=O)NCc3ccco3)c12 | . | . | . | / | 19.4 | .
O=C(Nc1ccccc1F)c1csc(COCCO)n1 | / | / | / | . | / | /
COc1ccc(S(=O)(=O)N2CCCCCC2)cc1C(=O)N(C)CCOc1ccccc1 | . | 6.5 | . | . | 27 | .
CCN(CC)CCN(Cc1cc2ccc(C)c(C)c2[nH]c1=O)C(=S)NCc1ccco1 | . | . | . | . | 16.3 | -24.9
CCOC(=O)c1cn2nc(N3CCCC3)ccc2n1 | . | . | . | . | 35.2 | -37.6
COc1ccc(-c2cc(C(=O)NC3CCCC3)c3ccccc3n2)cc1 | . | . | . | / | / | /
Cc1ccn2c(CNCc3cnn(C)c3)c(C(=O)N3CCCCCC3)nc2c1 | . | . | . | / | / | /
SMILES | Kir21 inh | CHT PAM | CHT inh | H9c2 TAG inh | CHT act confirm | HEK293 MP dye
CCOC(=O)CNc1ncnc2nc[nH]c12 | . | . | . | . | / | /
Cc1cnccc1CN(C)C(=O)CC1C(=O)NCCN1CC1CCCCC1 (configuration not stated) | . | 7.72 | . | . | . | .
CSc1ccc(CNC(=O)C2(C)CCCN(C(C)C)C2)cc1 (configuration not stated) | / | / | / | . | / | /
CCOC(=O)c1sc(NC(=O)Cc2ccccc2OC)nc1C | . | . | . | / | 14.7 | .
CCN(CC)C1=CC(=[N+]2CCCC2)CC(C)(C)C1 | . | . | . | / | 46 | .
O=[N+]([O-])c1cc(Cl)cc(/C=N\Nc2ccccn2)c1O | . | . | . | . | / | /
CCN(CC)C(=O)C(=O)c1cn(CCOc2ccccc2)c2ccccc12 | . | . | . | . | . | .
COc1ccc(C(=O)Nc2ccncc2)cc1OC | . | 8.17 | . | / | 38.7 | -50.2
CC(=NCCCn1ccnc1)C1=C(O)c2ccccc2C1=O | . | . | . | / | 28.5 | -38.4
Cc1cc(C)n(-c2nnc(NCc3ccc(Cl)cc3)nn2)n1 | . | . | . | . | / | /
COc1ccccc1-n1c(SCC(=O)NC2CCCCC2)nc2c(c1=O)SCC2 | . | . | . | . | / | /
O=C(Nc1ccccc1C(=O)NCCN1CCOCC1)c1cccc([N+](=O)[O-])c1 | . | . | . | . | 58 | -57
CC1(C(=O)O)CCC(C(=O)NNC(=O)c2ccccc2Cl)C1(C)C (configuration not stated) | . | . | . | . | / | /
COc1ccc(Nc2nc(-c3cccs3)nc3ccccc23)c(OC)c1 | . | 7.99 | . | / | 9.8 | .
COc1ccc(S(=O)(=O)N2CCCC2c2cccs2)cc1 (configuration not stated) | . | . | . | . | / | /
CC(c1ccco1)N(C(=O)c1cc(Cl)cc(Cl)c1)c1ccccn1 (configuration not stated) | . | . | . | / | / | /
Cn1nnc2c[n+](CC(=O)c3ccc4ccccc4c3)cc(Br)c21 | . | 10 | . | . | 58 | -94
Nc1ccc2nc(SCC(=O)Nc3ccc(N4CCOCC4)c(Cl)c3)sc2c1 | . | . | . | / | / | /
CCOC(=O)N1CCC(NC(=O)c2cc3c(=O)n(C)c4ccccc4c3n2C)CC1 | . | . | . | / | / | /
COc1ccc(Cc2nnc(NC(=O)c3ccccc3F)s2)cc1 | . | . | . | / | / | /
Cc1ccc(C(=O)c2oc3ccc(Cl)cc3c2NC(=O)CN2CCN(C)CC2)cc1 | . | . | . | / | / | /
Cc1c(C)c2ccc(OC(C)C(=O)NCCCn3ccnc3)c(C)c2oc1=O (configuration not stated) | . | . | . | / | 62.1 | -36.3
COc1ccc(C)cc1NC(=S)NNC(=O)c1c(Br)cnn1C | . | . | . | . | / | /
Cc1[nH]c2ccccc2c1/C=N/Nc1ccc([N+](=O)[O-])cc1 | . | . | . | / | 16.5 | .
Cc1cc(NCCOCCO)n2c(nc3ccccc32)c1C#N | . | . | . | / | 50.7 | -58.9
SMILES | Kir21 inh | CHT PAM | CHT inh | H9c2 TAG inh | CHT act confirm | HEK293 MP dye
CCOC(=O)Cn1c2c(c(=N)c3ccccc31)CCC2 | . | . | . | . | 65.2 | -51
CCOC(=O)CNC(=O)c1c(C)nn(C)c1Cl | . | . | . | . | / | /
COCCNc1cc(C)c(C#N)c2nc3ccccc3n12 | . | . | . | . | 24.0 | -48.9
CSCCC(NC(=O)c1ccccc1Cl)C(=O)N1CCN(C(C)=O)CC1 (configuration not stated) | / | / | / | . | / | /
Cc1cc(C)c2nc(C(F)(F)F)c(C#N)c(N)c2c1 | . | . | . | . | / | /
COC(=O)C1=C(C)NC(=O)/C1=C\c1cc(C)n(-c2c(C)cccc2C)c1C | . | . | . | / | 15.8 | .
CCOc1ccc(-c2nnc3ccc(SCc4ccc(C(=O)OC)o4)nn23)cc1 | . | . | . | / | / | /
